From PubChem BioAssay AID1508601 (ICCB-Longwood Screening Facility, Harvard Medical School, 2020)
Screen size: about 5,700 compounds; about 85 (1%) were called active. Rule as the data show it: active = p53-positive nuclei above about 36% (passing the limit was not always enough); inactive = the rest. The sample as a whole holds a higher share of actives than the screen did.

Assays:
[1] = nuclear p53 accumulation, HPV+ cells – imaging, p53-positive nuclei imaging, 24 h, 48 h (AID 1508601); conditions: 24/48 h
[2] = target: Cellular tumor antigen p53 (Homo sapiens) (UniProt P04637); assay: as above; conditions: 24/48 h, stronger effect = higher value
[3] = measured here: cell number at 24 h, Library stock concentration: 3.33 mM
[4] = measured here: cell number at 48 h, Library stock concentration: 3.33 mM
[5] = Library stock concentration: 3.33 mM
[6] = measured here: p53 positive nuclei at 24 h, Library stock concentration: 3.33 mM
[7] = measured here: cell number at 24 h, Library stock concentration: 80 uM
[8] = measured here: cell number at 24 h, Library stock concentration: 400 uM
[9] = measured here: cell number at 24 h, Library stock concentration: 2 mM
[10] = measured here: cell number at 24 h, Library stock concentration: 10 mM
[11] = measured here: cell number at 48 h, Library stock concentration: 80 uM
[12] = measured here: cell number at 48 h, Library stock concentration: 400 uM
[13] = measured here: cell number at 48 h, Library stock concentration: 2 mM
[14] = measured here: cell number at 48 h, Library stock concentration: 10 mM
[15] = Library stock concentration: 80 uM
[16] = Library stock concentration: 400 uM
[17] = Library stock concentration: 2 mM
[18] = Library stock concentration: 10 mM
[19] = measured here: p53 positive nuclei at 24 h, Library stock concentration: 80 uM
[20] = measured here: p53 positive nuclei at 24 h, Library stock concentration: 400 uM
[21] = measured here: p53 positive nuclei at 24 h, Library stock concentration: 2 mM
[22] = measured here: p53 positive nuclei at 24 h, Library stock concentration: 10 mM

Sequence of Cellular tumor antigen p53 (Homo sapiens) (P04637 whole entry, looked up): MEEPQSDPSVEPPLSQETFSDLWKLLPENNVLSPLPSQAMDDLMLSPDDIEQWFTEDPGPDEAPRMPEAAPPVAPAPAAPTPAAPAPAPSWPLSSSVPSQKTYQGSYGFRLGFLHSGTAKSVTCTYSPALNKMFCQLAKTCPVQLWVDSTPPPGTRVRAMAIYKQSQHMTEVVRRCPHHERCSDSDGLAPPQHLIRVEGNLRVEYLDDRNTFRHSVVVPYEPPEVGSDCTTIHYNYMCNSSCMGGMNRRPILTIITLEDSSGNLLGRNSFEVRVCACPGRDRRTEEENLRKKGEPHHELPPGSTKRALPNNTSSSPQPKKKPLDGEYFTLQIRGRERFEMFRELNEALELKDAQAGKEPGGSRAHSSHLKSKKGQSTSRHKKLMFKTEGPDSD

| SMILES | nuclei count, normalised [1, 3] [%] | nuclei count, normalised [1, 4] [%] | p53-positive nuclei, normalised [2, 5] | p53-positive nuclei, normalised [2, 6] [%] | nuclei count, normalised [1, 7] [%] | nuclei count, normalised [1, 8] [%] | nuclei count, normalised [1, 9] [%] | nuclei count, normalised [1, 10] [%] | nuclei count, normalised [1, 11] [%] | nuclei count, normalised [1, 12] [%] | nuclei count, normalised [1, 13] [%] | nuclei count, normalised [1, 14] [%] | p53-positive nuclei, normalised [2, 15] | p53-positive nuclei, normalised [2, 16] | p53-positive nuclei, normalised [2, 17] | p53-positive nuclei, normalised [2, 18] | p53-positive nuclei, normalised [2, 19] [%] | p53-positive nuclei, normalised [2, 20] [%] | p53-positive nuclei, normalised [2, 21] [%] | p53-positive nuclei, normalised [2, 22] [%] |
| --- | --- | --- | --- | --- | --- | --- | --- | --- | --- | --- | --- | --- | --- | --- | --- | --- | --- | --- | --- | --- |
| CCCCCOC(=O)Nc1nc(=O)n(C2OC(C)C(O)C2O)cc1F (configuration not stated) | 99.3 | 102 | -0.587% (inactive) | -0.329 |  |  |  |  |  |  |  |  |  |  |  |  |  |  |  |  |
| CCN(CC)Cc1ccc2cc(COC(=O)Nc3ccc(C(=O)NO)cc3)ccc2c1 | 39.9 | 22.6 | 95.7% (active) | 67.1 |  |  |  |  |  |  |  |  |  |  |  |  |  |  |  |  |
| CCC(=O)O[C@@]1(C(=O)CCl)C(C)C[C@H]2[C@@H]3CC(F)C4=CC(=O)C=C[C@]4(C)[C@]3(F)C(O)C[C@@]21C (some centres not stated) | 104 | 97.5 | -0.166% (inactive) | -0.278 |  |  |  |  |  |  |  |  |  |  |  |  |  |  |  |  |
| CCCCN(Cc1ccc(C(=O)NO)cc1)C(=O)Nc1ccccc1 | 118 | 90.2 | 0.281% (inactive) | 0.149 | 103 | 99.5 | 114 | 74.8 | 109 | 101 | 99.5 | 67.8 | -0.143% (inactive) | 0.163% (inactive) | 0.295% (inactive) | 5.72% (inactive) | -0.0551 | -0.12 | 0.226 | 13.7 |
| COc1ccc(Cn2ccc3ccc(C(=O)NO)cc32)cc1 | 105 | 88.9 | 0.097% (inactive) | -0.209 | 107 | 107 | 105 | 101 | 107 | 99.6 | 98.8 | 95.1 | -0.106% (inactive) | -0.0148% (inactive) | -0.164% (inactive) | -0.0788% (inactive) | -0.0424 | -0.00427 | 0.00889 | 0.0845 |
